Assay results from PubChem BioAssay (EPA / NIEHS).
The source made the active and inactive calls. Rule for the calls: active = hit-call score of the fitted dose curve at least 0.9, where 1 is the maximum; inactive = score below 0.9.

Experiment: BSK_3C_TissueFactor: BioMAP Diversity Plus: 3C Assay for Tissue Factor Biomarker Activity (AID 2282997)
Conditions: BioMAP 3C HUVEC, tissue factor biomarker readout; actives raise or lower the signal
Procedure: BSK_3C is a cell-based, multiplexed-readout assay that uses umbilical vein endothelium, a human vascular primary cell, with measurements taken at 24 hours after chemical dosing in a 96-well plate.BSK_3C_TissueFactor is an assay component measured in the BSK_3C assay. It measures Tissue Factor antibody related to regulation of gene expression using ELISA technology.Data from the assay component BSK_3C_TissueFactor was analyzed into 1 assay endpoint. This assay endpoint, BSK_3C_TissueFactor, was analyzed with bidirectional fitting relative to DMSO as the negative control and baseline of activity. Using a type of binding reporter, gain or loss-of-signal activity can be used to understand changes in the signaling as they relate to the gene F3. Furthermore, this assay endpoint can be referred to as a primary readout, because this assay has produced multiple assay endpoints where this one serves a signaling function. To generalize the intended target to other relatable targets, this assay endpoint is annotated to the cytokine intended target family, where the subfamily is coagulation factor.
The levels of cell surface (or secreted, indicated by the prefix "s") biomarker endpoints were measured by ELISA. Overt cytotoxicity to cells in confluent adherent cultures (all systems other than the BT system) was assessed by measuring total protein levels using sulforhodamine B (SRB) staining in parallel cultures at the time of biomarker measurements, indicated as SRB endpoints. For proliferation assays for adherent cell types, individual cell types are cultured at sub-confluence and relative cell numbers quantified by SRB staining at time points optimized for each system (48 h: 3C and CASM3C systems; 72 h: BT and HDF3CGF systems; 96 h: SAg system). SRB was performed by staining cells with 0.1% SRB after fixation with 10% TCA and reading wells at 560 nm.Viability and proliferation of PBMC (T cells) was quantified by Alamar Blue reduction for the SAg and BT systems. For PBMC viability (referred to as PBMC Cytotoxicity within the assay endpoint names), cells were plated (75,000/well in a 96-well plate) and then chemical samples added for 1 h before addition of activators, SEB and TSST-1 (20 ng/mL final concentration each). Cells were incubated for 90 h. Then, Alamar Blue (20 uL/well) (Invitrogen, Cat DAL1100) was added for 6 h, and the plates were read with a fluorescence microplate reader at 546/580 nm (excitation/emission). For PBMC proliferation, cells were plated and activated as above but incubated for only 16 h prior to addition of Alamar Blue. Plates were read after 6 h.

Structure (SMILES)	outcome	AC50
COc1cc(OC)nc(NC(=O)NS(=O)(=O)c2ncccc2OCC(F)(F)F)n1	inactive	–
CCOP(=O)(OCC)Oc1nc(Cl)c(Cl)cc1Cl	inactive	–
CNC(=O)N(C)c1nnc(C(C)(C)C)s1	inactive	–
COP(=O)(OC)O/C(C)=C/C(=O)N(C)C	inactive	–
Cc1ccc(N=CN(C)C=Nc2ccc(C)cc2C)c(C)c1	–	32 µM (active)
CCCCOCN(C(=O)CCl)c1c(CC)cccc1CC	–	16 µM (active)
Cc1c(COC(=O)[C@@H]2[C@H](/C=C(\Cl)C(F)(F)F)C2(C)C)cccc1-c1ccccc1	inactive	–
OC(c1ccc(Cl)cc1)(c1ccc(Cl)cc1)C(Cl)(Cl)Cl	–	25.6 µM (active)
CC(C)(C)C(=O)C(Oc1ccc(Cl)cc1)n1cncn1 (stereo not given)	inactive	–
COCC(=O)N(c1c(C)cccc1C)C(C)C(=O)OC (stereo not given)	inactive	–
COc1cc(Cl)c(OC)cc1Cl	inactive	–
CCOP(=S)(OCC)Oc1nc(Cl)n(C(C)C)n1	inactive	–
COC(=O)NS(=O)(=O)c1ccc(N)cc1	inactive	–
N#Cc1c(Cl)cccc1Cl	inactive	–
Clc1nc(Cl)nc(Nc2ccccc2Cl)n1	inactive	–
CC(C)N1C(=O)c2ccccc2NS1(=O)=O	inactive	–
Nc1cnn(-c2ccccc2)c(=O)c1Cl	inactive	–
COC(=O)N(C(=O)N1CO[C@@]2(C(=O)OC)Cc3cc(Cl)ccc3C2=N1)c1ccc(OC(F)(F)F)cc1	inactive	–
COCC(C)N(C(=O)CCl)c1c(C)csc1C (stereo not given)	inactive	–
CC1(C)C(C=C(Cl)Cl)C1C(=O)OC(C#N)c1cccc(Oc2ccccc2)c1 (stereo not given)	inactive	–

Structure (SMILES)	outcome	AC50
COC(=O)c1c(C(F)F)nc(C(F)(F)F)c(C2=NCCS2)c1CC(C)C	inactive	–
CCNC(=O)NC(=O)C(C#N)=NOC	inactive	–
CC(C)=CC1C(C(=O)OCc2coc(Cc3ccccc3)c2)C1(C)C (stereo not given)	inactive	–
CCN(CC)C(=O)C(C)Oc1cccc2ccccc12 (stereo not given)	inactive	–
CC1(C)C(C(=O)OC(C#N)c2cccc(Oc3ccccc3)c2)C1(C)C (stereo not given)	inactive	–
CO/N=C(/C1=NOCCO1)c1ccccc1Oc1ncnc(Oc2ccccc2Cl)c1F	inactive	–
CC(C)Nc1nc(Cl)nc(NC(C)C)n1	inactive	–
CC(C)N1C(=O)N(c2ccccc2)CSC1=NC(C)(C)C	–	22.9 µM (active)
CC(C)NC(=O)N1CC(=O)N(c2cc(Cl)cc(Cl)c2)C1=O	inactive	–
Nc1c(Cl)c(F)nc(OCC(=O)O)c1Cl	inactive	–
COP(=S)(OC)Oc1ccc([N+](=O)[O-])c(C)c1	inactive	–
O=c1n(Cl)c(=O)n(Cl)c(=O)n1Cl	inactive	–
CCCC(=NOCC)C1=C(O)CC(CC(C)SCC)CC1=O (stereo not given)	inactive	–
CNC(=O)Oc1cccc2ccccc12	inactive	–
CCCCC(O)(Cn1cncn1)c1ccc(Cl)cc1Cl (stereo not given)	inactive	–
Cc1cc(C)nc(Nc2ccccc2)n1	inactive	–
N#CN=C1SCCN1Cc1ccc(Cl)nc1	inactive	–
N#Cc1c[nH]cc1-c1cccc2c1OC(F)(F)O2	inactive	–
CCOc1cc(C(C)(C)C)ccc1C1COC(c2c(F)cccc2F)=N1 (stereo not given)	–	37 µM (active)
CSC(=O)c1c(C(F)F)nc(C(F)(F)F)c(C(=O)SC)c1CC(C)C	inactive	–
